According to PubChem BioAssay AID463173 (ICCB-Longwood Screening Facility, Harvard Medical School, 2010):
The whole screen tested about 52,000 compounds, of which about 1,700 (3.3%) were called active. The list comes from a sample in which actives are over-represented; it also holds similar structures and randomly drawn compounds. Values without a mark were called inactive. Cut-off read from the data, not from the text of the source: active = survival mostly below about 52% (no sharp cut-off); inactive = mostly above about 56%.

system: Wild type; assay: S. aureus survival, RN4220 and DeltatarO strains – OD600, teichoic acid synthesis inhibitors, primary screen (AID 463173); details: S. aureus RN4220 wild type/DeltatarO growth, OD600, 18 h, active compounds read low, screened at 18.75 µg/mL (by protocol)

Compound | survival
CCOC(=O)c1c(C)oc2nc(C)nc(N3CCN(c4ccc(OC)cc4)CC3)c12 | 68%
CCC(Cc1ccccc1)NC(=O)c1csc2c1CCCCC2 (stereo not drawn) | 120%
O=C(CSc1nc2ncccc2o1)Nc1cccc(C(F)(F)F)c1 | -3% (active)
COc1ccc(N=Nc2c(N)n[nH]c2N)cc1 | 2% (active)
Cc1cccc(C(=O)Nc2sc3c(c2C(=O)O)CCCC3)c1 | 40%
Cc1cccn2c(=O)c(C(=O)NCCc3ccccc3)cnc12 | 49%
COc1ccc(C2(CNC(=O)C(=O)Nc3ccc(C)c(Cl)c3)CCCC2)cc1OC | 83%
Cn1ncc(Cl)c1C(=O)O | 95%
C=CCn1c(SC(C)C)nc2sc3c(c2c1=O)CCCC3 | 108%
O=C(c1ccc(F)cc1)n1nc(-c2cccnc2)nc1NCc1ccccc1 | 81%
Cc1cccc(C(=O)Nc2cccc(OCc3cc(=O)n4cccc(C)c4n3)c2)c1 | 76%
Cc1ccc(C)c(CN2C(=O)C(O)(c3c[nH]c4ccccc34)c3ccccc32)c1 (stereo not drawn) | 116%
Cc1ccc(NC(=O)N2CC3CCCN3c3ccccc32)cc1C (stereo not drawn) | -2% (active)
COc1cc(OC)cc(C(=O)N2CCC(c3ccncc3)CC2)c1 | 69%
COc1cccc(Cn2c(=O)n(Cc3ccccc3)c(=O)c3c2c2cc(OC)ccc2n3C)c1 | 57%
CCc1cccc(C)c1NC(=O)CN1CCCN(Cc2ccc(C)cc2)S1(=O)=O | 0% (active)
COC(=O)c1cc2occc2n1Cc1cccc(C)c1 | -1% (active)
CCOC(=O)N1CCN(Cc2nc3cc(NC(=O)c4ccc(F)cc4)ccc3n2C(C)C)CC1 | 86%
Cc1ccc(NC(=O)CSc2nnc(C)n3c2cc2sccc23)c(C)c1 | 84%
Cc1ccc(NC(=O)CSc2nnc3nc(C)cc(C)n23)cc1 | 73%
CCCOc1cccc(C(=O)Nc2ccc(-c3nc4ccccc4s3)c(Cl)c2)c1 | 65%
CCCCCn1c(CCNC(=O)c2cccc(C)c2)nc2ccccc21 | 2% (active)
O=C(CN1C(=O)S/C(=C\c2ccco2)C1=O)CN1C(=O)S/C(=C\c2ccco2)C1=O | 113%
O=C(C1CCN(c2nc3ccccc3[nH]2)CC1)N1CCN(c2ccccc2)CC1 | 85%

Compound | survival
Cc1ccc(-c2nonc2NC(=O)c2ccco2)cc1C | 79%
CCc1ccc(-c2nc(CN3CCCC(C(=O)NCc4ccc(C)cc4)C3)c(C)o2)cc1 (stereo not drawn) | 88%
COc1ccc(C2C(=O)N(C3CCCCC3)CC(=O)N2CCc2ccc(C)cc2)cc1OC (stereo not drawn) | 82%
COc1ccc(CNC(=O)CCCn2nc(C)c3c(C)n(-c4ccc(C)cc4)nc3c2=O)cc1OC | 71%
O=c1c2cc3c(cc2n(Cc2ccccc2)c(=O)n1Cc1nc(-c2ccccc2)no1)OCO3 | 112%
COc1ccc(-c2nc(CSc3nnc(C)n4c3cc3oc(C)cc34)c(C)o2)cc1OC | 89%
Cc1cccc(C)c1OCCCn1c(CCNC(=O)C2CCCCC2)nc2ccccc21 | 28% (active)
CN(Cc1ccccc1)c1nc(-c2ccc(F)cc2)cc(C(F)(F)F)n1 | 80%
O=C(Nc1cccc(C(F)(F)F)c1)Nc1cccs1 | 4% (active)
CCOc1ccc(-n2c(=O)c3c(C)c(C)sc3n(Cc3ccccc3C)c2=O)cc1 | 89%
CCOc1ccc(/C=C/C(=O)Nc2sc3c(c2C(=O)OC)C(C(=O)OC)CC3)cc1 (stereo not drawn) | 75%
O=C(CC(c1cccs1)N1Cc2ccccc2C1=O)Nc1ccc(F)cc1 (stereo not drawn) | 91%
O=C(NCc1ccccc1Cl)c1ccc(CSCc2cccc(F)c2)o1 | -1% (active)
O=C(NC1CCCC1)c1ccc2c(=O)n(Cc3ccccc3)c(SCc3ccccc3)nc2c1 | 83%
O=c1c(N2CCN(c3cccc(C(F)(F)F)c3)CC2)csc2ccc(Cl)cc12 | 74%
CCNC(=O)c1cnc2c(-c3ccccc3)c(C)nn2c1C | 0% (active)
COc1ccc(CNC(=O)Cn2ncc3c(=O)oc4ccc(C)cc4c32)c(OC)c1 | 113%
Cc1cccn2c(Nc3ccccc3)c(-c3ccc(N4CCOCC4)cc3)nc12 | 125%
C=CCn1c2ccccc2c2ccccc21 | 80%
CCC(Sc1nc2ccccc2c2nc(CCc3c(C)n[nH]c3C)nn12)C(=O)Nc1ccccc1F (stereo not drawn) | 91%
COc1ccc(CNCCSc2nnnn2-c2ccccc2)cc1 | 83%
COc1ccccc1OCCSc1ncnc2nc[nH]c12 | 105%
COCCNC(=O)CCn1c(=O)c2cc(OC)c(OC)cc2n(CC(=O)Nc2ccccc2OC)c1=O | 89%
CC(C)c1cc(C(=O)NC(C)c2ccccc2)no1 (stereo not drawn) | 81%

Compound | survival
Cc1cccc(N2CCN(c3ccc4cc(S(=O)(=O)N5CCC(C)CC5)ccc4n3)CC2C)c1 (stereo not drawn) | 129%
CC(C)c1ccc2oc(-c3cc(NC(=O)c4cccs4)ccc3Cl)nc2c1 | 7% (active)
CCN1CCN(c2c(S(=O)(=O)c3ccc(Cl)cc3)cnc3ccccc23)CC1 | 82%
CCCCN(CCCC)c1nc(-c2ccccc2)nc2ccccc12 | -3% (active)
CCOc1ccc(-c2c(C)nn3c(C)c(C(=O)Nc4cccc(Cl)c4C)cnc23)cc1OCC | 67%
Cc1cccc(CNC(=O)c2ccc(N3Cc4ccccc4Oc4ncccc43)s2)c1 | 69%
COc1ccc(-c2cc(C(=O)Oc3ccc(C)c(C)c3)c3ccccc3n2)cc1 | 30%
Cc1ccc(C2c3c(-c4cc(C)ccc4O)n[nH]c3C(=O)N2Cc2ccco2)cc1 (stereo not drawn) | 1% (active)
COc1cccc(C(=O)c2sc(Nc3ccc(C)cc3C)c(S(=O)(=O)c3ccccc3)c2N)c1 | 94%
Oc1ccccc1-c1nc(/C=C/c2ccccc2Cl)no1 | 81%
COc1ccc(C2c3c(-c4ccc(F)cc4)n[nH]c3C(=O)N2c2ccccc2)cc1OC (stereo not drawn) | 134%
COc1ccc(Nc2cc(C(=O)NCCCN(C)C3CCCCC3)c3ccccc3n2)c(OC)c1 | 92%
CC(C)Cc1nn2c(=O)cc(COC(=O)c3ccc(NC(=O)c4cccs4)cc3)nc2s1 | 127%
CCCn1c(SCC(O)c2ccccc2)nc2ccccc21 (stereo not drawn) | 86%
Cc1ccc(Cl)cc1N1CCN(C(=O)c2cn(CC(C)C)c(=O)c3c2c2ccccc2n3C)CC1 | 87%
CCCc1cc(=O)[nH]c(Nc2ccc(O)cc2C)n1 | 110%
Cn1c(=O)n(C)c2cc(N3CCOCC3)c(NS(=O)(=O)c3ccc(Cl)cc3)cc21 | 93%
Cc1nn(C)c2c1c(-c1ccccc1)cc(=O)n2Cc1c(F)cccc1Cl | -6% (active)
CCCCc1ccc(NC(=O)c2ccc3c(c2)CCN3S(=O)(=O)CC)cc1 | 80%
CC1(N)CCS(=O)(=O)C1 (stereo not drawn) | 110%
Cn1c(SCCC(=O)O)nnc1-c1ccncc1 | 105%
Cc1ccc(NC(=O)N2CCc3c([nH]c4ccccc34)C2c2ccccc2F)c(Cl)c1 (stereo not drawn) | 82%
Cc1ccc(-c2nnn3c2nc(N2CCC(C)CC2)c2ccccc23)cc1 | -2% (active)
CCc1cccc(NC(=O)c2c(C)oc3nc(C)nc(N4CCCC4)c23)c1 | 101%

Compound | survival
Cc1ccc(N2CCN(C(=O)c3c(C)oc4nc(C)nc(N5CCCC5)c34)CC2)c(C)c1 | 81%
CCC(O)c1cc2c(cc1NC(=O)c1cccc(Br)c1)OCCO2 (stereo not drawn) | 71%
Cc1ccc(OCC(=O)Nc2ccccc2C(=O)OCc2cc(=O)n3c(C)csc3n2)cc1 | 72%
COc1ccc(N2CC(NC(=O)c3ccco3)CC2=O)cc1 (stereo not drawn) | 49%
CC(=O)N1CCc2c(sc3c2c(=O)n(CCc2ccccc2)c(=O)n3Cc2ccc(Cl)cc2)C1 | 65%
COc1ccc2cc(C(=O)NCc3ccc4c(c3)CCN4C(=O)c3ccc(C)cc3)[nH]c2c1 | 84%
COc1ccc(Cn2c(CNC(=O)Cc3cccc([N+](=O)[O-])c3)nc3cccnc32)cc1 | -6% (active)
Cc1ccc(C(=O)CSc2nc(-c3ccccc3)nc3c2CCCC3)c(C)c1 | 58%
Cc1cc(C)c2nc(NC(=O)c3ccc(S(=O)(=O)N4CCC(C)CC4)cc3)sc2c1 | 79%
CC(=O)Nc1ccc(NC(=O)CCS(=O)(=O)c2ccc3c(c2)CC(=O)N3C)cc1 | 66%
COc1ccc2c(c1)c(CC(=O)Nc1ccc(C(C)=O)cc1)c(C)n2C(=O)c1ccc(Cl)cc1 | 71%
CCN(C(=O)c1cc2cc3ccc(OC)cc3nc2o1)c1cccc(C)c1 | 0% (active)
CCOc1cc(CNC(=O)C2CCN(c3nc4ccccc4[nH]3)CC2)cc(OCC)c1OCC | -3% (active)
CCCN(CCC)CCCNC(=O)Cn1cnc2onc(-c3ccc(F)cc3)c2c1=O | 73%
CN(C(=O)CSc1cn(CC(=O)N2CCCC2)c2ccccc12)c1ccccc1 | 83%
COc1ccc(C)cc1NC(=O)C(NS(=O)(=O)c1cccc2nsnc12)c1ccccc1 (stereo not drawn) | 64%
O=c1cc(-c2ccc(F)cc2)nc(SCc2nc(-c3ccc(Cl)cc3)no2)[nH]1 | 88%
O=C(Cn1cc(S(=O)(=O)N2CCN(c3ccccc3F)CC2)c2ccccc2c1=O)Nc1ccc(F)cc1Cl | 129%
COc1ccccc1N(C)C(=O)Cn1c(=O)oc2cc(S(=O)(=O)N3CCCC3)ccc21 | 127%
Cc1ccc(C)c(N2CCN(C(=O)NC3CCCCC3)CC2)c1 | 103%
COc1cc(OC)c(N(C)C(=O)CSc2c3c(nc4ccc(Cl)cc24)CCCC3)cc1Cl | 2% (active)
